# Among all 3,200 compounds or so, about 110 (3.4%) showed an effect of 50% or more. The full list was thinned out, with strong results kept by preference.
# System: T1, V. cholerae SAD30
# T1 construct: SAD30
# Parameters: species or system S. aureus MSSA476 (TSB) or V. cholerae SAD30 (LB); 384-well bacterial growth screen at 25 uM, OD600 relative to DMSO control
# Conditions: relative growth, OD600, LB; 25 µM; inhibitor
row,SMILES,% of control remaining [%]
1,"N#CC(=Cc1ccc(O)cc1)C(=O)Nc1cc(Cl)ccc1Cl [9-F03, 2-cyano-N-(2,5-dichlorophenyl)-3-(4-hydroxyphenyl)prop-2-enamide]",117.947
2,"Cc1ccccc1N1C(=O)C=CC1=O [10-J13, 1-(2-methylphenyl)-2,5-dihydro-1H-pyrrole-2,5-dione]",23.0664
3,"O=C(CCl)Cc1ccc(F)cc1F [10-G17, 1-chloro-3-(2,4-difluorophenyl)propan-2-one]",31.4826
4,"O=C(CCl)c1ccc(Cl)c(Cl)c1 [10-L16, 2-chloro-1-(3,4-dichlorophenyl)ethan-1-one]",0
5,"CC(Cl)C(=O)Nc1ccccc1C#N (stereo not shown) [6-A11, 2-chloro-N-(2-cyanophenyl)propanamide]",96.0091
6,"COc1ccc(CCN2C(=O)C=CC2=O)cc1 [10-A05, 1-[2-(4-methoxyphenyl)ethyl]-2,5-dihydro-1H-pyrrole-2,5-dione]",35.8465
7,"CC(NC(=O)CCl)c1ccc2c(c1)CCCC2 (stereo not drawn) [4-B03, 2-chloro-N-[1-(5,6,7,8-tetrahydronaphthalen-2-yl)ethyl]acetamide]",113.867
8,"NC(=O)CCc1ccc(C(=O)CCl)cc1 [10-I03, 3-[4-(2-chloroacetyl)phenyl]propanamide]",70.7578
9,"Cc1cccc(Cl)c1CCCNC(=O)CCl [7-F04, 2-chloro-N-[3-(2-chloro-6-methylphenyl)propyl]acetamide]",91.9874
10,"COCCNC(=O)C(C#N)=Cc1sccc1C [9-M17, 2-cyano-N-(2-methoxyethyl)-3-(3-methylthiophen-2-yl)prop-2-enamide]",85.9959
11,"Cc1cccc2nc(C3CCN(C(=O)C(C)Cl)CC3)oc12 (stereo not shown) [7-M12, 2-chloro-1-[4-(7-methyl-1,3-benzoxazol-2-yl)piperidin-1-yl]propan-1-one]",63.8361
12,"C=CC(=O)N1CC[C@H](NS(C)(=O)=O)C1 [2-H21, N-[(3S)-1-(prop-2-enoyl)pyrrolidin-3-yl]methanesulfonamide]",102.239
13,"C=CC(=O)NCc1ccc(S(=O)(=O)NC2CC2)cc1 [2-P19, N-{[4-(cyclopropylsulfamoyl)phenyl]methyl}prop-2-enamide]",96.8349
14,"COc1ccc(N2C(=O)C=CC2=O)c([N+](=O)[O-])c1 [10-L11, 1-(4-methoxy-2-nitrophenyl)-2,5-dihydro-1H-pyrrole-2,5-dione]",30.3916
15,"Cc1cc(C(=O)C(C)Cl)c(C)n1-c1ccc(OC(F)F)cc1 (stereo not shown) [10-E10, 2-chloro-1-{1-[4-(difluoromethoxy)phenyl]-2,5-dimethyl-1H-pyrrol-3-yl}propan-1-one]",97.7206
16,"C=CC(=O)NCC12CC3CC(CC(C3)C1)C2 [1-F17, N-[(adamantan-1-yl)methyl]prop-2-enamide]",83.4081
17,"CSc1ccccc1NC(=O)C(C)Cl (stereo not drawn) [4-M12, 2-chloro-N-[2-(methylsulfanyl)phenyl]propanamide]",94.8889
18,"O=C(CCl)c1c[nH]c(C(=O)N2CCCC2)c1 [10-A16, 2-chloro-1-[5-(pyrrolidine-1-carbonyl)-1H-pyrrol-3-yl]ethan-1-one]",108.475
19,"C=CC(=O)Nc1cc(CC(C)(C)C)no1 [1-I19, N-[3-(2,2-dimethylpropyl)-1,2-oxazol-5-yl]prop-2-enamide]",92.9746
20,"C=CC(=O)N(CC)CC(=O)N1CC(C)(C)C1c1nccn1C (stereo not shown) [2-J16, N-{2-[3,3-dimethyl-2-(1-methyl-1H-imidazol-2-yl)azetidin-1-yl]-2-oxoethyl}-N-ethylprop-2-enamide]",90.3503
21,"CC(Cl)C(=O)N1CCN(Cc2cc(=O)n3ccsc3n2)CC1 (stereo not drawn) [6-P17, 7-{[4-(2-chloropropanoyl)piperazin-1-yl]methyl}-5H-[1,3]thiazolo[3,2-a]pyrimidin-5-one]",97.5258
22,"O=C(CCl)Cc1ccc(F)c(F)c1 [10-O17, 1-chloro-3-(3,4-difluorophenyl)propan-2-one]",19.3259
23,"O=C(CCl)Nc1cc(C(F)(F)F)ccc1Cl [4-J04, 2-chloro-N-[2-chloro-5-(trifluoromethyl)phenyl]acetamide]",111.106
24,"CC(C)Cn1c(N)c(C(=O)CCl)c(=O)[nH]c1=O [10-F08, 6-amino-5-(2-chloroacetyl)-1-(2-methylpropyl)-1,2,3,4-tetrahydropyrimidine-2,4-dione]",101.305
25,"CS(=O)(=O)NCCc1ccc(C(=O)CCl)cc1 [10-D06, N-{2-[4-(2-chloroacetyl)phenyl]ethyl}methanesulfonamide]",99.5909

row,SMILES,% of control remaining [%]
1,"O=C1C=CC(=O)N1c1ccc(Oc2ccccc2)cc1 [10-F17, 1-(4-phenoxyphenyl)-2,5-dihydro-1H-pyrrole-2,5-dione]",26.1835
2,"CCc1ccc(NC(=O)C(C#N)=Cc2cccnc2)cc1 [8-G04, 2-cyano-N-(4-ethylphenyl)-3-(pyridin-3-yl)prop-2-enamide]",83.8205
3,"CC(Cl)C(=O)Nc1nc(-c2ccccc2)cs1 (stereo not shown) [6-L10, 2-chloro-N-(4-phenyl-1,3-thiazol-2-yl)propanamide]",85.6953
4,"C=CC(=O)NC1CN(S(=O)(=O)c2ccc3c(c2)OCCO3)C1 [2-E11, N-[1-(2,3-dihydro-1,4-benzodioxine-6-sulfonyl)azetidin-3-yl]prop-2-enamide]",95.7541
5,"COc1ccc(C(=O)CCl)c(OC)c1 [10-G18, 2-chloro-1-(2,4-dimethoxyphenyl)ethan-1-one]",111.748
6,"C=CC(=O)N1CCC(C(=O)N2CCN(c3ccnc(C)n3)CC2)CC1 [2-L06, 1-{4-[4-(2-methylpyrimidin-4-yl)piperazine-1-carbonyl]piperidin-1-yl}prop-2-en-1-one]",88.9607
7,"C=CCNC(=O)C(C#N)=Cc1ccc(C)s1 [9-F05, 2-cyano-3-(5-methylthiophen-2-yl)-N-(prop-2-en-1-yl)prop-2-enamide]",77.8382
8,"N#Cc1ccc(C(=O)CCl)cc1 [10-F10, 4-(2-chloroacetyl)benzonitrile]",0
9,"Cc1ccc(Sc2ccc(NC(=O)CCl)cc2)cc1C [4-G03, 2-chloro-N-{4-[(3,4-dimethylphenyl)sulfanyl]phenyl}acetamide]",107.311
10,"CCOC(=O)C(C#N)=Cc1ccc(N2C(=O)C=CC2=O)cc1 [10-N11, ethyl 2-cyano-3-[4-(2,5-dioxo-2,5-dihydro-1H-pyrrol-1-yl)phenyl]prop-2-enoate]",96.6297
11,"COc1ccc([N+](=O)[O-])cc1NC(=O)C(C)Cl (stereo not shown) [5-N14, 2-chloro-N-(2-methoxy-5-nitrophenyl)propanamide]",92.6342
12,"Cc1cc(C=C(C#N)C(=O)Nc2nccs2)cc(C)c1O [9-D13, 2-cyano-3-(4-hydroxy-3,5-dimethylphenyl)-N-(1,3-thiazol-2-yl)prop-2-enamide]",84.7723
13,"O=C(CCl)Nc1nccc(Cl)n1 [6-C19, 2-chloro-N-(4-chloropyrimidin-2-yl)acetamide]",88.7288
14,"Cc1ccc(C(=O)CCl)o1 [10-A09, 2-chloro-1-(5-methylfuran-2-yl)ethan-1-one]",117.514
15,"O=C(CCl)Nc1ccc(Oc2ccccc2)cc1 [4-J09, 2-chloro-N-(4-phenoxyphenyl)acetamide]",97.6493
16,"CCn1nc(C)c(CNC(=O)CCl)c1C [7-P10, 2-chloro-N-[(1-ethyl-3,5-dimethyl-1H-pyrazol-4-yl)methyl]acetamide]",85.1148
17,"COc1cccc(NC(=O)C(C#N)=Cc2ccc(O)cc2)c1 [8-O17, 2-cyano-3-(4-hydroxyphenyl)-N-(3-methoxyphenyl)prop-2-enamide]",71.584
18,"O=C(CCl)Nc1ccccc1Sc1ccc(Cl)cc1 [4-O13, 2-chloro-N-{2-[(4-chlorophenyl)sulfanyl]phenyl}acetamide]",72.9782
19,"C=CC(=O)NC1CS(=O)(=O)C1 [3-P18, N-(1,1-dioxo-1lambda6-thietan-3-yl)prop-2-enamide]",112.909
20,"C=CCNC(=O)C(C#N)=Cc1cccc(C(F)(F)F)c1 [8-L09, 2-cyano-N-(prop-2-en-1-yl)-3-[3-(trifluoromethyl)phenyl]prop-2-enamide]",71.8559
21,"C=CC(=O)Nc1ccc(S(=O)(=O)N(C)C)c(C)c1 [2-E06, N-[4-(dimethylsulfamoyl)-3-methylphenyl]prop-2-enamide]",93.4382
22,"CN(CCOc1ccc(Cl)cc1)C(=O)CCl [5-D16, 2-chloro-N-[2-(4-chlorophenoxy)ethyl]-N-methylacetamide]",80.0252
23,"O=C1C=CC(=O)N1c1ccc2ccccc2c1 [10-D07, 1-(naphthalen-2-yl)-2,5-dihydro-1H-pyrrole-2,5-dione]",22.2872
24,"COc1ccc(C2CCCN2C(=O)CCl)c(OC)c1 (stereo not drawn) [4-P22, 2-chloro-1-[2-(2,4-dimethoxyphenyl)pyrrolidin-1-yl]ethan-1-one]",115.247

# Reference: article PMC11995724, “Antibiotic target discovery by integrated phenotypic and activity-based profiling of electrophilic fragments” (Cell chemical biology, 2025)
